These results are taken from PubChem BioAssay.

For some of these results: Entries with a potency or affinity are not part of this list. Activity calls are given as the source filed them.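 How the source made its calls, unless noted: active means calcium signal cut by more than 3 SD below the full-agonist control yet still positive, in both repeats and the earlier primary screen; inactive means the rest.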

In assay [1] the test system is TRPC4 beta (transient receptor potential cation channel C4), mouse. Description: activators of mouse TRPC4 channel, confirmation, cell-based, Fluo4 calcium, HEK293 TRPC4beta/mu-opioid, duplicates, 10 µM (AID 2426;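 active means fluorescence ratio normalized to control raised more than 50% in primary screen plus both repeat runs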). The settings on record: Fluo4 calcium fluorescence, at 10 µM; hits give high values.
Assay [2] concerns transient receptor potential cation channel C4 beta (TRPC4), mouse. The assay can be described thus: activators of mouse TRPC4 channel, confirmation, cell-based, second round, Fluo4, HEK293 TRPC4beta/mu-opioid, 1 µM (AID 2461;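 active means primary screen active and over 50% activation in each of two duplicate runs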). The settings on record: Fluo4 calcium fluorescence, at 1 µM; hits give high values.
In assay [3] the test system is TRPC4 (transient receptor potential cation channel C4 beta), mouse. The assay can be described thus: positive allosteric modulators of mouse TRPC4, confirmation, cell-based, second round, Fluo-4, HEK293 TRPC4beta/mu-opioid, 1 µM (AID 2554;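 active means primary screen hit whose fluorescence ratio, in both repeats, exceeds the weak agonist control mean by 3 SD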). The settings on record: DAMGO EC20, Fluo-4 calcium flux, at 1 µM; hits give high values. (A change in cytosolic calcium serves as a functional read-out for many receptors and channels.)

The subject of assay [4] is TRPC4 beta (transient receptor potential cation channel C4), mouse. The assay can be described thus: positive allosteric modulators of mouse TRPC4, confirmation, cell-based, Fluo-4, HEK293 TRPC4beta/mu-opioid (AID 2555;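 active means primary screen hit whose calcium fluorescence ratio, in both repeats, exceeds the weak agonist control mean by 3 SD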). The settings on record: DAMGO EC20, Fluo-4 calcium flux, at 10 µM; hits give high values.
Assay [5] addresses Short transient receptor potential channel 4 (Mus musculus) (UniProt Q9QUQ5). Description: inhibitors of mouse TRPC4 channel, confirmation, cell-based, Fluo4, HEK293 TRPC4beta/mu-opioid (AID 2636). The settings on record: DAMGO, Fluo4 calcium flux, at 10 µM; hits give high values.
For assay [6] the target is unchanged. The assay can be described thus: inhibitors of mouse TRPC4 channel, confirmation, cell-based, second round, Fluo4, HEK293 TRPC4beta/mu-opioid, 1 µM (AID 2637;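 active means calcium signal ratio cut to more than 3 SD under the fully stimulated control mean yet still positive, in both repeats and the primary screen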). The settings on record: Fluo4 calcium flux, DAMGO, at 1 µM; hits give high values.
Assay [7] has the same target. The assay can be described thus: mouse TRPC4 channel activators, dose response, cell-based, HEK293 TRPC4/mu-opioid, Fluo-4 calcium (AID 434937;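 active means primary screen activator hit with a dose response curve and TRPC4 channel activation at any tested dose; inactive means no activation, no dose response, or not a primary hit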).
The target is the same in assay [8]. Description: TRPC4 positive allosteric modulators, dose response, cell-based, HEK293 TRPC4/mu-opioid, Fluo-4 calcium, EC20 DAMGO (AID 434941;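 active means earlier screen potentiator hit that boosts the TRPC4 ion channel at some dose, with a dose response; inactive means no potentiation, no dose response, or not a prior hit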;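 further: calcium entry triggered by an EC20 dose of DAMGO at the co-expressed mu-opioid receptor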).
Assay [9] has the same target. Description: mouse TRPC4 channel inhibitors, dose response, cell-based, HEK293 TRPC4/mu-opioid, Fluo-4 calcium (AID 434942;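 active means primary screen inhibitor hit that blocks the TRPC4 channel at some tested dose, yielding a dose curve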).
Assay [10] has as its target Short transient receptor potential channel 6 (Mus musculus) (UniProt Q61143). Description: inhibition of mouse TRPC6 channel, confirmation, selectivity assay for TRPC4 inhibitor project, cell-based, HEK293, membrane potential dye, duplicate (AID 434948;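 active means active in primary screen and both duplicates, each dropping signal beyond three positive-control SD with fluorescence still positive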). The settings on record: HEK293 TRPC6, membrane potential dye fluorescence, at 10 µM, stimulated with maximal-effect acetylcholine; hits give high values.

The target is the same in assay [11]. The assay can be described thus: activation of mouse TRPC6 channel, confirmation, selectivity assay for TRPC4 activator project, cell-based, HEK293, membrane potential dye, duplicate (AID 434950;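 active means membrane potential signal rise above negative control mean plus 3 SD in both duplicates, also active in the earlier TRPC4 screen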). The settings on record: HEK293 TRPC6, membrane potential fluorescence, at 10 µM; hits give high values.
For assay [12] the target is unchanged. The assay can be described thus: TRPC6 potentiation by TRPC4 potentiator hits, confirmation, selectivity assay for TRPC4 potentiator project, HEK293 cells, membrane potential dye, duplicate (AID 434952;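 active means compound raising the membrane signal above positive-control mean plus 3 SD in both repeats, and a primary screen hit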). The settings on record: HEK293 TRPC6, membrane potential dye fluorescence, at 10 µM, maximal acetylcholine added after compound; hits give high values.
For assay [13], the target named is Short transient receptor potential channel 4 (Mus musculus) (UniProt Q9QUQ5). Description: calcium flux activators in TRPC4/5HT1a cells, counter-screen for TRPC4 activator project, cell-based, second counter screen, HEK293 TRPC4/5HT1a, Fluo-4 (AID 434977;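 active means calcium signal rise above buffer-control mean plus 5 SD in both duplicates, and also a hit in the primary screen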). The settings on record: Fluo-4 calcium flux, at 10 µM; hits give high values.
Assay [14] can be described thus: calcium flux inhibitors in TRPC4/5HT1a cells, confirmation, counter-screen for TRPC4 inhibitor project, cell-based, second counter screen, HEK293 TRPC4/5HT1a, Fluo-4 (AID 434978;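 active means primary screen active whose calcium signal fell more than 3 SD beyond the full-serotonin control mean in both duplicate plates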;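 further: serotonin given first at submaximal then at maximal dose after compound preincubation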). The settings on record: Fluo-4 calcium flux, at 10 µM, serotonin added to trigger calcium flux; hits give high values.
The test system of assay [15] is TRPC4 (mouse), co-expressed with 5HT1a in HEK293. The assay can be described thus: calcium flux potentiators in TRPC4/5HT1a cells, confirmation, counter-screen for TRPC4 potentiator project, cell-based, second counter screen, HEK293 TRPC4/5HT1a, Fluo-4 (AID 434979;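 active means signal rise over 3 SD above mean of control wells given weak agonist, in both repeats and first screen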). The settings on record: Fluo-4 calcium flux, at 10 µM, serotonin added at its EC20 dose; hits give high values.

A short description of assay [16]: calcium flux activation in mu-opioid HEK293 cells, confirmation, counter-screen for TRPC4 activator project, cell-based, HEK293 mu-opioid receptor line (AID 449723;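 active means hit in primary screen, with calcium signal over 5 SD above buffer well mean in both duplicates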;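 further: counter screen cells carry the mu-opioid receptor alone and lack TRPC4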). The settings on record: Fluo-4 calcium fluorescence, at 10 µM; hits give high values.
A short description of assay [17]: calcium flux enhancement in mu-opioid HEK293 cells, confirmation, counter-screen for TRPC4 allosteric potentiator project, cell-based, HEK293 mu-opioid receptor line (AID 449724;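 active means calcium signal rise more than 3 SD above the low-dose agonist control mean, in both duplicate plates and the primary screen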;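 further: HEK293 cells carrying mu-opioid receptor only with no TRPC4 channel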). The settings on record: Fluo-4 calcium flux, at 10 µM, compound added before EC20 DAMGO stimulus; hits give high values.

Short transient receptor potential channel 4 (Mus musculus), sequence (Q9QUQ5 whole entry, looked up): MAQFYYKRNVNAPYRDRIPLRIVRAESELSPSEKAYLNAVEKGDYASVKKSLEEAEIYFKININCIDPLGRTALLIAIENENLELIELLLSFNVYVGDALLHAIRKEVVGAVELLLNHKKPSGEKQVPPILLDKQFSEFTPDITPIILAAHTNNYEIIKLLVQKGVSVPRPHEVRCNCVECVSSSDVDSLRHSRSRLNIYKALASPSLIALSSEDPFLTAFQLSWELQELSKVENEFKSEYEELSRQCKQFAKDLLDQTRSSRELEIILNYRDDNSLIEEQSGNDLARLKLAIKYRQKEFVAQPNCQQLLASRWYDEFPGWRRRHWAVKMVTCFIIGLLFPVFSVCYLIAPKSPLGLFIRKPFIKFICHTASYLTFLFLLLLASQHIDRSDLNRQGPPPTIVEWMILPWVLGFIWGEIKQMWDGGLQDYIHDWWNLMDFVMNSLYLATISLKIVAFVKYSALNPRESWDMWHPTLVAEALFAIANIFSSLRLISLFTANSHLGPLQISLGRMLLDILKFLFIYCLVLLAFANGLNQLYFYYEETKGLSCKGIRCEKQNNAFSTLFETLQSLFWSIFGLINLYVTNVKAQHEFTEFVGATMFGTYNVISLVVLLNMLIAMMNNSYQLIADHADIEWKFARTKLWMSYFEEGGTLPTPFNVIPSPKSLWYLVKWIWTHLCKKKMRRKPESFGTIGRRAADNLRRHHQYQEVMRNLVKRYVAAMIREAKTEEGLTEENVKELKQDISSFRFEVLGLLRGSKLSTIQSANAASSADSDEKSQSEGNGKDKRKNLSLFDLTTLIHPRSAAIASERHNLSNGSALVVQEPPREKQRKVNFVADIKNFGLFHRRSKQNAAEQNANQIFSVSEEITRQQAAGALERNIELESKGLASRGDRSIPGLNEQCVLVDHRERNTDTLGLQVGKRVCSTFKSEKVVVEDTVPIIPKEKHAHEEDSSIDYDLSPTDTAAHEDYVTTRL
Short transient receptor potential channel 6 (Mus musculus), sequence (Q61143 whole entry, looked up): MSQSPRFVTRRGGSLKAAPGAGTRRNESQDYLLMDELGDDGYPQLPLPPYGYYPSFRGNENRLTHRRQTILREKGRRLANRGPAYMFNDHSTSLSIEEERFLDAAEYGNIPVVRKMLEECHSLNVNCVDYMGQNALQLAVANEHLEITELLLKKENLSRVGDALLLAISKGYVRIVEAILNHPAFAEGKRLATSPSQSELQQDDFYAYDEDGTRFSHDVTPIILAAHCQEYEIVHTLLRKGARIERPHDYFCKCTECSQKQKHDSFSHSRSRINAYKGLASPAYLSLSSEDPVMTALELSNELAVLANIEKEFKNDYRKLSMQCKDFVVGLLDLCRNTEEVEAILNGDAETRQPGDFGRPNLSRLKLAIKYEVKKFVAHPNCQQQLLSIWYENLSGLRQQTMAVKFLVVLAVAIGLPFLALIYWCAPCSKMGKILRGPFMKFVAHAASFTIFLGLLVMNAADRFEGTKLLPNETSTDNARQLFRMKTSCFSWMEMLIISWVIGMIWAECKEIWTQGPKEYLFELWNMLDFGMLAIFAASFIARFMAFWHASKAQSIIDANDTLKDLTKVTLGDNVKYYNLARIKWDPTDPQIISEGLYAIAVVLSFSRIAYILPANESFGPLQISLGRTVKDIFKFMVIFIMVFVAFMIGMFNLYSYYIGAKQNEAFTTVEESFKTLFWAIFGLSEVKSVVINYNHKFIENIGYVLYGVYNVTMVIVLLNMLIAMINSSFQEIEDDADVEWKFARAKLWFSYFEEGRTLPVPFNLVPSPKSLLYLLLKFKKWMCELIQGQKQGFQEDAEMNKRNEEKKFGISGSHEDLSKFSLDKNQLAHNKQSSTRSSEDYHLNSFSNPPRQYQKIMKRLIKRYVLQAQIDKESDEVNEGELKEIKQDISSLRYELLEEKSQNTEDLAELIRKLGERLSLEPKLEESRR

Consider `O=C1NC(c2ccccc2)=C(c2nc3ccccc3s2)C(c2ccccc2)N1` (stereo not drawn), for which the outcome in [1], in assay [2], in assay [3], in assay [5], in assay [6] and in assay [7] was inactive. Also, the outcome in assay [8], in assay [9], in assay [10], in [11], in assay [12] and in assay [13] was inactive. Further, the outcome in assay [14], in assay [16] and in assay [17] was inactive. Further, the potentiation in [4] is 14% (active); in assay [15] it was 24.2% (active).
Regarding `C=CCNC(=O)C(=O)NCC1CCCN1S(=O)(=O)c1cccs1` (stereo not drawn), the result in [1], in assay [2], in [3], in [4], in [5] and in [6] was inactive. Also, the result in [7], in [8], in assay [9], in [10], in [11] and in assay [12] was inactive. In addition, the result in [13], in [14], in [16] and in assay [17] was inactive. The potentiation in [15] is 11.2% (active).
For `CCOC(=O)CC(NS(=O)(=O)c1ccc(OC)c(C)c1)c1cccc([N+](=O)[O-])c1` (stereo not drawn), the outcome in [1], in assay [2], in [3], in assay [4], in assay [5] and in assay [6] was inactive. Further, the outcome in assay [7], in assay [8], in assay [9], in [10], in [11] and in assay [12] was inactive. The outcome in assay [13], in assay [14], in [15], in assay [16] and in assay [17] was inactive.
As for `CCCCCCCCCCOC(=O)Cn1c(COc2ccccc2)[n+](C)c2ccccc21`, the outcome in [1], in [2], in assay [3], in [4], in assay [5] and in assay [6] was inactive. Moreover, the result in assay [7], in assay [8], in [9], in assay [10], in assay [11] and in assay [12] was inactive. In addition, the outcome in [13], in assay [14], in assay [15], in [16] and in assay [17] was inactive.
In the case of `Cc1cc(Br)ccc1OCCN1CCCC1`, the result in [1], in assay [2], in assay [4], in assay [5], in assay [6] and in assay [7] was inactive. Further, the outcome in [8], in assay [9], in [10], in assay [11], in assay [12] and in assay [13] was inactive. The result in [14], in assay [16] and in assay [17] was inactive. Further, the potentiation in assay [3] was 12% (active); in assay [15] it was 7.25% (active).
Take `CC1=C(C(=O)NCCN2CCN(C)CC2)C2(CCC(C)CC2)OC1=O` (stereo not drawn): the result in assay [1], in assay [2], in assay [3], in assay [4], in assay [5] and in assay [6] was inactive. The outcome in [7], in assay [8], in assay [9], in assay [10], in assay [11] and in assay [12] was inactive. Also, the outcome in assay [13], in assay [14], in assay [15], in [16] and in [17] was inactive.
Regarding `O=Cc1c(N2CCCCC2)nc2ccccn2c1=O`, the outcome in [1], in assay [2], in [3], in assay [4], in [5] and in [6] was inactive. For the same compound, the result in assay [7], in assay [8], in assay [9], in [10], in [11] and in assay [12] was inactive. The outcome in assay [13], in assay [14], in assay [15], in assay [16] and in assay [17] was inactive.
Take `CC(C)CCc1noc(CN2CCN(c3ccc(Cl)cn3)CC2)n1`: the outcome in assay [1], in [2], in assay [3], in assay [4], in assay [5] and in assay [6] was inactive. Moreover, the result in assay [7], in assay [8], in [9], in assay [10], in assay [11] and in assay [12] was inactive. Moreover, the result in assay [13], in assay [14], in [15], in assay [16] and in [17] was inactive.
In the case of `CCCCN(C)CCNC(=O)C1CCCN(S(=O)(=O)c2cccc3nsnc23)C1` (stereo not drawn), the result in assay [1], in [2], in assay [4], in assay [5], in [6] and in [7] was inactive. For the same compound, the result in assay [8], in [9], in [10], in assay [11], in [12] and in assay [13] was inactive. In addition, the outcome in assay [14], in assay [16] and in assay [17] was inactive. Besides, the potentiation in [3] is 11% (active); in [15], 7.12% (active).
On to `C=C(C)COc1ccc(-c2nc(N)ncc2-c2ccccc2OC)c(O)c1`, for which the outcome in assay [1], in assay [2], in assay [3], in assay [4], in assay [5] and in assay [6] was inactive. Further, the result in assay [7], in assay [8], in assay [9], in assay [10], in assay [11] and in assay [12] was inactive. In addition, the outcome in assay [13], in assay [14], in [16] and in [17] was inactive. For the same compound, the potentiation in assay [15] is 8.86% (active).
Take `OC(c1ccccc1)(c1ccccc1)C1CCN(C(=S)NC2CCCC2)CC1`: the result in [1], in assay [2], in [3], in assay [4], in [5] and in assay [6] was inactive. Moreover, the result in [7], in assay [8], in assay [9], in assay [10], in assay [11] and in [12] was inactive. Moreover, the outcome in assay [13], in [14], in [15], in [16] and in [17] was inactive.
As to `OC(CNCC1CCCO1)Cn1c2ccc(Br)cc2c2cc(Br)ccc21` (stereo not drawn), the outcome in assay [1], in assay [2], in assay [3], in assay [4], in assay [5] and in assay [6] was inactive. For the same compound, the result in [7], in assay [8], in assay [9], in [10], in [11] and in assay [12] was inactive. The outcome in [13], in [14], in assay [16] and in [17] was inactive. The potentiation in assay [15] was 45.1% (active).
In the case of `O=[N+]([O-])c1ccc(N2CCN(CCOc3nonc3-c3ccccc3)CC2)c(Cl)c1`, the result in assay [1], in [2], in assay [5], in [6], in assay [7] and in [8] was inactive. The outcome in [9], in assay [10], in [11], in [12], in assay [13] and in assay [14] was inactive. The outcome in [16] and in [17] was inactive. The values for the potentiation in assay [3], in assay [4] and in [15] were 10% (active), 34% (active) and 20.3% (active), respectively.
For the compound `CCN(CCO)Cc1csc2ccc(Br)cc12`, the result in assay [1], in [2], in assay [4], in assay [5], in assay [6] and in assay [7] was inactive. Further, the result in [8], in assay [9], in [10], in assay [11], in [12] and in assay [13] was inactive. Further, the result in [14], in [15], in assay [16] and in [17] was inactive. Moreover, the potentiation in [3] was 12% (active).
